30 targets from the supplement of paper PMC10849652 can be followed below.

The full data set covers some 7,900 targets. This sample favours those with a hit. About 0.6% of all pairs of compound and target were hits. Values without a mark were called inactive.

What all share (experiment): log2 fold change, soluble protein after heating vs DMSO (PISA); higher = thermal stabilisation; K562 cells, 10 uM, 30 min; active = over 0.2 and 3.5 SD of the protein, either way, in both replicates (recomputed)
Compound in test [1]: C1=CC=C(C=C1)[C@H](COC2=CC3=C(C=C2)NC(=O)N3)NC(=O)C4=CC=CN(C4=O)CC5=CC(=C(C=C5)F)F
Summed up:
(§1)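 K562 cells (2×10^6 cells/mL) were treated with 10 μM compound for 30 min, and aliquots were heated for 3 min over 48°C-58°C. Pooled aliquots were extracted in PBS with 0.5% NP-40 at 4°C, and the supernatant after 21,000xg for 90 min was measured by TMTpro 16plex LC-MS/MS with channel sums equalised. Reported thermal stability, relative to control samples and from duplicates, is a log2 fold change.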

Compound in test [2]: CC1=C(SC2=C1C(=N[C@H](C3=NN=C(N32)C)CC(=O)N)C4=CC=C(C=C4)Cl)C
Summed up: as §1

Compound in test [3]: CC1=C2C(=CC=C1)N=C(N(C2=O)C3=CC=CC=C3C)CN4C=NC5=C(N=CN=C54)N
The gist of the method:
as §1

Compound in test [4]: Cc1sc2c(c1C)C(c1ccc(Cl)cc1)=N[C@@H](CC(=O)OC(C)(C)C)c1nnc(C)n1-2
Summed up: as §1

Compound in test [5]: c1ccc([C@@H]2C[C@H]2NC2CCNCC2)cc1
Summed up:
as §1

UniProt Q9UG56, sequence (Q9UG56 whole entry, looked up): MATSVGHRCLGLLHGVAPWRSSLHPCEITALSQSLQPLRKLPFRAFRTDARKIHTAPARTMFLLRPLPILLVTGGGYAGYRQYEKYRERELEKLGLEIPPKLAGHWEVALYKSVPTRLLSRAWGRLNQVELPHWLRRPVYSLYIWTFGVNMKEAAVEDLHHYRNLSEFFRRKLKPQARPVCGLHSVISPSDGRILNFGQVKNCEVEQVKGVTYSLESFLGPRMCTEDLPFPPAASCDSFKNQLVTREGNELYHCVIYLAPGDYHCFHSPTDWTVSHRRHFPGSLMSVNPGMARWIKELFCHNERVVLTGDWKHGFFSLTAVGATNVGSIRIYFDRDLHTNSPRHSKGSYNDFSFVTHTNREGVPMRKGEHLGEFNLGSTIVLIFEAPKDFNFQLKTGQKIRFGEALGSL
UniProt P62195, sequence (P62195 whole entry, looked up): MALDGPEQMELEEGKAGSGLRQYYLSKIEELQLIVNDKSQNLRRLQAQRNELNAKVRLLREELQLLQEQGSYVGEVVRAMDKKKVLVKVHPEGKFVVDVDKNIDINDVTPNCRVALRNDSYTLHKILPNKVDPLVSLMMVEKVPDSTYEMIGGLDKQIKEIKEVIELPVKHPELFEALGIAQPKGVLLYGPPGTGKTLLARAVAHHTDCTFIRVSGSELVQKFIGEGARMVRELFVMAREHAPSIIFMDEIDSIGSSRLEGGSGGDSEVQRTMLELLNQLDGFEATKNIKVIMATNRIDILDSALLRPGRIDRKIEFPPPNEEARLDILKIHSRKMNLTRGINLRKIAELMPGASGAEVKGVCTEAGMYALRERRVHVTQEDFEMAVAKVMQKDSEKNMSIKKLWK
UniProt Q86TB9, sequence (Q86TB9 whole entry, looked up): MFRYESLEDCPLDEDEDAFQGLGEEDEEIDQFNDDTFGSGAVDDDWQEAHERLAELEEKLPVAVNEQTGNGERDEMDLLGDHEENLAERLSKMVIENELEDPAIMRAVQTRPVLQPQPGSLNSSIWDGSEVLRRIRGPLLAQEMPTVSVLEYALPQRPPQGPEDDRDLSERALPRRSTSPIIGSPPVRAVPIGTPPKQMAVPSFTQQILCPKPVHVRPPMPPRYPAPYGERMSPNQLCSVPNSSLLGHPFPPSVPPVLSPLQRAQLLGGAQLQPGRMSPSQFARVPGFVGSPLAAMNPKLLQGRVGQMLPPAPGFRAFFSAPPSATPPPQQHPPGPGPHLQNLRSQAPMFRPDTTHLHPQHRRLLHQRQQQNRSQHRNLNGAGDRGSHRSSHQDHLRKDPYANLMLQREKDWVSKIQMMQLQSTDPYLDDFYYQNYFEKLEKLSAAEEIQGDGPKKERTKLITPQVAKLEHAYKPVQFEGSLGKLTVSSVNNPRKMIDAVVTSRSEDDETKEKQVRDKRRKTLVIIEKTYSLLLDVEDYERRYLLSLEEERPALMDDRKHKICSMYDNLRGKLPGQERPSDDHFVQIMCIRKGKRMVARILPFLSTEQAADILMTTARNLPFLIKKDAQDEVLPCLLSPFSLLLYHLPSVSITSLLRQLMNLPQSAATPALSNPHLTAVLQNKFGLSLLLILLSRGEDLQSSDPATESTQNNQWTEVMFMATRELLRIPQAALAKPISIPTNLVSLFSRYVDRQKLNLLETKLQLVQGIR
UniProt O60925, sequence (O60925 whole entry, looked up): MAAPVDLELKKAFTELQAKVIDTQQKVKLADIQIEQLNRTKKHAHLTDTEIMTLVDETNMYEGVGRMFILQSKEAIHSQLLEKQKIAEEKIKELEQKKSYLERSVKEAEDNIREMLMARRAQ
UniProt Q8NAV1, sequence (Q8NAV1 whole entry, looked up): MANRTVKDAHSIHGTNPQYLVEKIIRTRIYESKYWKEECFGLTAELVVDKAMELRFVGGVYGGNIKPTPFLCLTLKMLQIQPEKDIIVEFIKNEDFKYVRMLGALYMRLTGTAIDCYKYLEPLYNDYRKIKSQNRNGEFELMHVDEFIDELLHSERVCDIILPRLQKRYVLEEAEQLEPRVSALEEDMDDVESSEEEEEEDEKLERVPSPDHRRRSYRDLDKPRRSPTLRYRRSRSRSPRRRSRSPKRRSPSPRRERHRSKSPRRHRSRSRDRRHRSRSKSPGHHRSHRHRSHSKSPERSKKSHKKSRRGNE
UniProt O00628, sequence (O00628 whole entry, looked up): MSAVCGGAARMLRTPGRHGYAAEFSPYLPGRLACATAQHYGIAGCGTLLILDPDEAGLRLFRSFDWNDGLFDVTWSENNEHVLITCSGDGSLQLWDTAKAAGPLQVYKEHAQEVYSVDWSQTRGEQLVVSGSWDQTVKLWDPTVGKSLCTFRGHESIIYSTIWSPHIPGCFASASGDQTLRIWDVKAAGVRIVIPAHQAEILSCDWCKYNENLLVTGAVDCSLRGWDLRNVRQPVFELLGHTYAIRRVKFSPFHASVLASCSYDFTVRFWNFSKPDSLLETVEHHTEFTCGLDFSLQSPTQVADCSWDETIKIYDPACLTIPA
UniProt P31323, sequence (P31323 whole entry, looked up): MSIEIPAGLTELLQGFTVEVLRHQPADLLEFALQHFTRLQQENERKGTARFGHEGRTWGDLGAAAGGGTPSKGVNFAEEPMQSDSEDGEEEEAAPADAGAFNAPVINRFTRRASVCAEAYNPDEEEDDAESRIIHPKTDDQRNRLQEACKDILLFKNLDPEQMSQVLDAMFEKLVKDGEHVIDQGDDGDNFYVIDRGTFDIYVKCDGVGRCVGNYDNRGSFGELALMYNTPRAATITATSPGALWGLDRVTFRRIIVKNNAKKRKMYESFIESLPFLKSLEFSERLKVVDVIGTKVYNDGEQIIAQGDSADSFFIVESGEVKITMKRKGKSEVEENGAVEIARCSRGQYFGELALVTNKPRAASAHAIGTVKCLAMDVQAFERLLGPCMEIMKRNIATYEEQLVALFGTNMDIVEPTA
UniProt P40425, sequence (P40425 whole entry, looked up): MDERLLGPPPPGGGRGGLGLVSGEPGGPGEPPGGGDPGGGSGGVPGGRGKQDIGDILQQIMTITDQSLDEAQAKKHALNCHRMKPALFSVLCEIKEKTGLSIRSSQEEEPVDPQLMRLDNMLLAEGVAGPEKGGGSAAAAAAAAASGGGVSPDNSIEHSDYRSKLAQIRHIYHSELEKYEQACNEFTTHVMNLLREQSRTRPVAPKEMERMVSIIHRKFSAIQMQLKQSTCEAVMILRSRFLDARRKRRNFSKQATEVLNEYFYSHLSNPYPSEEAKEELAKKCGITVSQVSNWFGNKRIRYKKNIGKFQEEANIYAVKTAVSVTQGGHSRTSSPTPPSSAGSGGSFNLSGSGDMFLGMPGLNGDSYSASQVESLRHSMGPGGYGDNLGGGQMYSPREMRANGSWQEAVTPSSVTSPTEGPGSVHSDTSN
UniProt Q02156, sequence (Q02156 whole entry, looked up): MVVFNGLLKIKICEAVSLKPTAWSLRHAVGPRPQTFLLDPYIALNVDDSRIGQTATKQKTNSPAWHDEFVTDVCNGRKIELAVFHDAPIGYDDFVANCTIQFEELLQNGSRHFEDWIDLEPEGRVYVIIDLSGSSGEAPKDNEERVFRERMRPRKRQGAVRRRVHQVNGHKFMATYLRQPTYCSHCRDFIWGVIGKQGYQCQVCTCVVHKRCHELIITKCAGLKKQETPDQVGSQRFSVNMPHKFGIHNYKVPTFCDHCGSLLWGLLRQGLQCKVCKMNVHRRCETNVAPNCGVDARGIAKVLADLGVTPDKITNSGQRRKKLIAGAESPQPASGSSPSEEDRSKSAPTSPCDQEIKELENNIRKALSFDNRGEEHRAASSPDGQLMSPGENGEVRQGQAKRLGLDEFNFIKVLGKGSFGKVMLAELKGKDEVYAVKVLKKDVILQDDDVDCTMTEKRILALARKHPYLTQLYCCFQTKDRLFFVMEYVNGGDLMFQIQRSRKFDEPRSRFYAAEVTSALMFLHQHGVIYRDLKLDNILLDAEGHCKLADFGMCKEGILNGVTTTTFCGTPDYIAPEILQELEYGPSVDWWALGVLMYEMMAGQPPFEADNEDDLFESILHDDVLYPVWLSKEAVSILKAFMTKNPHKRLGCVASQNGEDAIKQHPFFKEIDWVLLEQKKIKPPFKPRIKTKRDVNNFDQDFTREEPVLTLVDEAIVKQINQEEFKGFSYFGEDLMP
UniProt O43164, sequence (O43164 whole entry, looked up): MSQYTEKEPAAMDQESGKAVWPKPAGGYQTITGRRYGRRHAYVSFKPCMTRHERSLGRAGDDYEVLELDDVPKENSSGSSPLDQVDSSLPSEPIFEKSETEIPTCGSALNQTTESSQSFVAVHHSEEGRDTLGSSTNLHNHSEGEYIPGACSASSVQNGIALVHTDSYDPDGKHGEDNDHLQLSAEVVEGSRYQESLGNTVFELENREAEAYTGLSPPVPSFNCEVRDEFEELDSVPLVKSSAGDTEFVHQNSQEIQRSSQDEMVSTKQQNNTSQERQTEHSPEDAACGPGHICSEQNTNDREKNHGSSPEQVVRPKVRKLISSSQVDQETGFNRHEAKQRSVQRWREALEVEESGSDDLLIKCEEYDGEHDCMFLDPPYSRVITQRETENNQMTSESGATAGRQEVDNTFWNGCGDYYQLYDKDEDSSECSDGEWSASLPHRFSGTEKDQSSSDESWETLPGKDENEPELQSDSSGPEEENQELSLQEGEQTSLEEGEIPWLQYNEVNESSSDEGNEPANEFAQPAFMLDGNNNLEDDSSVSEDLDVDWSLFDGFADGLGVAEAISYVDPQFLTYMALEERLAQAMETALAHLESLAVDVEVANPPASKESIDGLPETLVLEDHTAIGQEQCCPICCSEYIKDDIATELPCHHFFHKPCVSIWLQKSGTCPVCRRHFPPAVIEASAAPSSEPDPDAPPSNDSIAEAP
UniProt Q93096, sequence (Q93096 whole entry, looked up): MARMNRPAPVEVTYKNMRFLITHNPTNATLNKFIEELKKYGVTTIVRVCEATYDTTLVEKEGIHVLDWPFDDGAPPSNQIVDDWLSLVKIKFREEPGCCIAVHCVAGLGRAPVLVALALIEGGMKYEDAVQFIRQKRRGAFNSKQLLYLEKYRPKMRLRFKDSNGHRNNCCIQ
UniProt Q7RTV0, sequence (Q7RTV0 whole entry, looked up): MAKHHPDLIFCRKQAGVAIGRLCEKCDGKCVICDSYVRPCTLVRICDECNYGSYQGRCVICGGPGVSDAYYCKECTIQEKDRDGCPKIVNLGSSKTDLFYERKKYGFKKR

Consider POLR1A (UniProt O95602), for which the log2 fold change is 0.049 in test [1]; -0.043 in test [2]; -0.044 in test [3]; 0.096 in test [4]; -0.015 in test [5].

As for PFDN1 (UniProt O60925), the log2 fold change was -0.102 in test [1]; 0.155 in test [2]; 0.061 in test [3]; -0.171 in test [4]; -0.061 in test [5].

For PARG (UniProt Q86W56), the log2 fold change in test [1] was -0.043; in test [2], -0.013; in test [3] it was 0.018; in test [4] it was -0.009; in test [5], -0.075.

Consider PIP4K2B (UniProt P78356), for which the log2 fold change in test [1] was -0.102; in test [2] it was 0.018; in test [3], -0.034; in test [4], -0.038; in test [5], -0.026.

Turning to PRKD2 isoform 3 (UniProt Q9BZL6), the log2 fold change in test [1] is -0.051; in test [2] it was 0.238; in test [3] it was -0.057; in test [4] it was 0.064; in test [5], 0.028.

In the case of PCYT1B (UniProt Q9Y5K3), the log2 fold change in test [1] is -0.063; in test [2], -0.003; in test [3], 0.022; in test [4], 0.042; in test [5] it was 0.034.

As to PJA2 (UniProt O43164), the log2 fold change in test [1] is 0.005; in test [2] it was -0.042; in test [3], 0.021; in test [4], 0.006; in test [5] it was 0.024.

For PGK2 (UniProt P07205), the log2 fold change in test [1] is -0.1; in test [2] it was 0.046; in test [3], 0.153; in test [4], 0.037; in test [5], 0.034.

PELP1 (UniProt Q8IZL8): the log2 fold change in test [1] is 0; in test [2], 0.006; in test [3], -0.028; in test [4], -0.044; in test [5] it was -0.013.

As for PRKCE (UniProt Q02156), the log2 fold change in test [1] is -0.065; in test [2], 0.033; in test [3] it was 0.071; in test [4], 0.018; in test [5], 0.

Regarding PSMD6 (UniProt Q15008), the log2 fold change in test [1] is 0.019; in test [2] it was -0.088; in test [3], -0.116; in test [4] it was -0.006; in test [5] it was 0.001.

PISD (UniProt Q9UG56): the log2 fold change in test [1] is 0.002; in test [2], -0.024; in test [3] it was 0.079; in test [4] it was -0.011; in test [5] it was 0.043.

Take PTGFRN (UniProt Q9P2B2): the log2 fold change in test [1] is -0.014; in test [2] it was 0.036; in test [3], 0.043; in test [4] it was 0.04; in test [5], -0.006.

With POM121 (UniProt Q96HA1), the log2 fold change in test [1] was 0.023; in test [2], -0.033; in test [3], 0.026; in test [4] it was 0.054; in test [5], -0.002.

As for PATL1 (UniProt Q86TB9), the log2 fold change in test [1] was -0.019; in test [2] it was -0.004; in test [3], 0.095; in test [4] it was 0; in test [5] it was -0.021.

For the target PTP4A1 (UniProt Q93096), the log2 fold change in test [1] is -0.002; in test [2], 0.109; in test [3] it was 0.037; in test [4] it was 0.001; in test [5], -0.031.

As for PDCD6IP (UniProt Q8WUM4), the log2 fold change is -0.131 in test [1]; 0.05 in test [2]; 0.119 in test [3]; -0.029 in test [4]; -0.04 in test [5].

In the case of POP1 (UniProt Q99575), the log2 fold change was 0.003 in test [1]; -0.028 in test [2]; 0.029 in test [3]; 0.017 in test [4]; -0.01 in test [5].

Consider POLR2I (UniProt P36954), for which the log2 fold change is 0.063 in test [1]; 0.104 in test [2]; -0.163 in test [3]; 0.194 in test [4]; -0.035 in test [5].

As for PRPF38A (UniProt Q8NAV1), the log2 fold change is 0.014 in test [1]; -0.011 in test [2]; 0.024 in test [3]; 0.007 in test [4]; 0.015 in test [5].

Consider PRKAR2B (UniProt P31323), for which the log2 fold change is -0.065 in test [1]; -0.012 in test [2]; -0.06 in test [3]; -0.024 in test [4]; 0.007 in test [5].

As for PHF5A (UniProt Q7RTV0), the log2 fold change is 0.048 in test [1]; -0.024 in test [2]; 0.018 in test [3]; 0.002 in test [4]; 0.018 in test [5].

As to PRPSAP2 (UniProt O60256), the log2 fold change in test [1] is 0.009; in test [2], -0.026; in test [3] it was -0.027; in test [4], -0.012; in test [5], 0.

For PARN (UniProt O95453), the log2 fold change is -0.018 in test [1]; 0.059 in test [2]; 0.071 in test [3]; -0.028 in test [4]; 0.025 in test [5].

In the case of PRKAR1A (UniProt P10644), the log2 fold change is 0.213 in test [1]; -0.019 in test [2]; 0.119 in test [3]; 0.041 in test [4]; -0.008 in test [5].

For PRKAG1 isoform 3 (UniProt P54619), the log2 fold change in test [1] is -0.008; in test [2], 0.067; in test [3], 0.019; in test [4], -0.011; in test [5], -0.017.

For the target PIK3CB (UniProt P42338), the log2 fold change in test [1] was -0.068; in test [2], 0.014; in test [3] it was 0.213 (active); in test [4], -0.01; in test [5], 0.005.

In the case of PBX2 (UniProt P40425), the log2 fold change in test [1] is -0.052; in test [2], 0.082; in test [3], -0.011; in test [4] it was 0.051; in test [5], -0.016.

PEX7 (UniProt O00628): the log2 fold change in test [1] was -0.371 (active); in test [2], 0.035; in test [3], 0.136; in test [4], 0.021; in test [5] it was -0.03.

Turning to PSMC5 (UniProt P62195), the log2 fold change in test [1] is 0.017; in test [2] it was -0.087; in test [3] it was -0.045; in test [4], 0.006; in test [5] it was 0.01.
